Results taken from PubChem BioAssay.
Calls of active or inactive are those of the source.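 Rule for the calls, unless noted: active = compounds lowering colon cancer cell viability after pretreatment blocking the GSK3B kinase; inactive = the rest.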

Assay: growth inhibition of GSK3B-pretreated HCT116 cells – cell-based, CellTiter-Glo, 0.2 to 20 µM (AID 1117336)
Settings: HCT116 viability after GSK3B inhibitor, at 20 µM, stronger effect = higher value

| Compound | viability decrease |
| --- | --- |
| CC[C@@]1(O)C(=O)OCc2c1cc1n(c2=O)Cc2c-1nc1ccccc1c2/C=N/OC(C)(C)C | -17.1% (active) |
| CC1(C)O[C@@H]2C[C@H]3[C@@H]4CCC5=CC(=O)C=C[C@]5(C)[C@@H]4[C@@H](O)C[C@]3(C)[C@]2(C(=O)CO)O1 | -46.1% (inactive) |
| Cc1ccc(S(=O)(=O)NC(=O)NC2CCCCC2)cc1 | -13% (inactive) |
| CCCCCC1Nc2cc(C(F)(F)F)c(S(N)(=O)=O)cc2S(=O)(=O)N1 (stereo not drawn) | 13.4% (inactive) |
| CC(C)(C)NCC(O)COc1ccccc1OCC1CCCO1 (stereo not drawn) | -18.7% (inactive) |
| NC(=O)NC1N=C([O][Al])NC1=O (stereo not drawn) | 13.8% (inactive) |
| CC(C)CCOC(=O)c1ccc(N(C)C)cc1 | -16.7% (inactive) |
| Nc1nc(=O)n([C@@H]2O[C@H](CO)[C@@H](O)[C@@H]2F)cc1I | 2.9% (inactive) |
| CCOC(=O)c1cccnc1 | -2.55% (inactive) |
| CCN(CC)CCOC(=O)C1(c2ccccc2)CCCC1 | -14.1% (inactive) |
| NS(=O)(=O)c1ccc(NC(=O)CCC(=O)O)cc1 | -9.65% (inactive) |
| CCCCCCCC(=O)OCC(O)CO (stereo not drawn) | -10.8% (inactive) |
| Cc1nc(-c2ccc(Cl)cc2)oc1COC(C)(C)C(=O)O | -10.1% (inactive) |
| CN(CC1(C)CCCO1)S(=O)(=O)c1ccc(Cl)c(S(N)(=O)=O)c1 (stereo not drawn) | -0.1% (inactive) |
| CCC(=O)Oc1ccc2c(c1)CC[C@@H]1[C@H]2CC[C@]2(C)[C@@H](OC(=O)CC)CC[C@@H]12 | 33.4% (inactive) |
| Nc1ccc([N+](=O)[O-])c(C(F)(F)F)c1 | 13.2% (inactive) |
| CN1N=C(C(N)=O)CCC1=O | 3.8% (inactive) |
| CC(C)(C)C(=O)OCOC(=O)C1N2C(=O)CC2S(=O)(=O)C1(C)C (stereo not drawn) | 10.9% (inactive) |
| CCCCCCCCCCCCCCCC(=O)OC(C)C | -9.5% (inactive) |
| CCCCN(CCN(CCCC)C(=O)N1CCOCC1)C(=O)N1CCOCC1 | -64.8% (inactive) |

| Compound | viability decrease |
| --- | --- |
| CCc1cccc2c(CCO)c[nH]c12 | 12.2% (inactive) |
| CCc1cc(S(=O)(=O)O)c2cc(C(C)C)cccc1-2 | -5.3% (inactive) |
| O=C(O)[C@@H]1CSCN1 | -3.1% (inactive) |
| CCN1CCN(C(=O)N[C@@H](C(=O)N[C@@H]2C(=O)N3[C@@H]2SC(C)(C)[C@H]3C(=O)O)c2ccccc2)C(=O)C1=O | -21.3% (inactive) |
| O=C(O)c1ccccc1-c1ccc(C(F)(F)F)cc1 | -52.5% (inactive) |
| CCCc1ncc(C(=O)O)s1 | -8.2% (inactive) |
| O=c1[nH]c2ccccc2c(=O)n1CCCl | 41.6% (inactive) |
| CCCCCCCCCCCCCCCCCC(=O)[O][Al] | 2.3% (inactive) |
| CCN[C@@H]1C[C@H](N)[C@@H](OC2OC(CN)=CCC2N)[C@H](O)[C@H]1O[C@H]1OC[C@](C)(O)[C@H](NC)[C@H]1O (stereo partly drawn) | -7.4% (inactive) |
| CCCCCCCC/C=C/C(=O)O | -52.2% (inactive) |
| CC[C@@]1(c2ccccc2)NC(=O)N(C)C1=O | 2.35% (inactive) |
| Nc1ncnc2c1ncn2Cc1c(F)cccc1Cl | -7.4% (inactive) |
| CC(C)(C)NCC(O)COc1ccc(NC(=O)NC2CCCCC2)cc1 (stereo not drawn) | -5.2% (inactive) |
| OC[C@H]1O[C@@H](n2cnc3c(=S)nc[nH]c32)[C@H](O)[C@@H]1O | 95.3% (active) |
| OCCCc1ccccc1 | 9.55% (inactive) |
| O=C(O)c1c(O)c(-c2ccccc2)nc2ccccc12 | 66.1% (active) |
| Cc1onc(-c2c(Cl)cccc2Cl)c1C(=O)Cl | -3.8% (inactive) |
| NC(=S)N=Nc1ccc(NN=C(N)N)cc1 | -24.6% (inactive) |
| CC(=O)O[C@@H]1CC2C3CCc4cc(OC(=O)c5ccccc5)ccc4C3CCC2(C)[C@H]1OC(C)=O (stereo partly drawn) | -39.7% (inactive) |

Assay: inhibition of endothelial tube formation, primary screen, imaging, VEGF stimulated, CD31 staining, tube area, NPC library (AID 1117340;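 active = compound that reduces growth-factor-driven endothelial tube area in a mixed cell culture, no cutoff stated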)
Settings: VEGF-stimulated ADSC/ECFC co-culture, at 10 µM, stronger effect = higher value

| Compound | tube area decrease |
| --- | --- |
| CC[C@@]1(O)C(=O)OCc2c1cc1n(c2=O)Cc2c-1nc1ccccc1c2/C=N/OC(C)(C)C | 59.9% (active) |
| CC1(C)O[C@@H]2C[C@H]3[C@@H]4CCC5=CC(=O)C=C[C@]5(C)[C@@H]4[C@@H](O)C[C@]3(C)[C@]2(C(=O)CO)O1 | 4.9% (inactive) |
| Cc1ccc(S(=O)(=O)NC(=O)NC2CCCCC2)cc1 | -13.1% (inactive) |
| CCCCCC1Nc2cc(C(F)(F)F)c(S(N)(=O)=O)cc2S(=O)(=O)N1 (stereo not drawn) | 9.2% (inactive) |
| CC(C)(C)NCC(O)COc1ccccc1OCC1CCCO1 (stereo not drawn) | 34.3% (inactive) |
| NC(=O)NC1N=C([O][Al])NC1=O (stereo not drawn) | 0.8% (inactive) |
| CC(C)CCOC(=O)c1ccc(N(C)C)cc1 | -11.5% (inactive) |
| Nc1nc(=O)n([C@@H]2O[C@H](CO)[C@@H](O)[C@@H]2F)cc1I | 74% (active) |
| CCOC(=O)c1cccnc1 | -7.8% (inactive) |
| CCN(CC)CCOC(=O)C1(c2ccccc2)CCCC1 | 22.6% (inactive) |
| NS(=O)(=O)c1ccc(NC(=O)CCC(=O)O)cc1 | -1.3% (inactive) |
| CCCCCCCC(=O)OCC(O)CO (stereo not drawn) | -3.1% (inactive) |
| Cc1nc(-c2ccc(Cl)cc2)oc1COC(C)(C)C(=O)O | 9.7% (inactive) |
| CN(CC1(C)CCCO1)S(=O)(=O)c1ccc(Cl)c(S(N)(=O)=O)c1 (stereo not drawn) | -8.9% (inactive) |
| CCC(=O)Oc1ccc2c(c1)CC[C@@H]1[C@H]2CC[C@]2(C)[C@@H](OC(=O)CC)CC[C@@H]12 | 28% (inactive) |
| Nc1ccc([N+](=O)[O-])c(C(F)(F)F)c1 | 1.1% (inactive) |
| CN1N=C(C(N)=O)CCC1=O | 1.5% (inactive) |
| CC(C)(C)C(=O)OCOC(=O)C1N2C(=O)CC2S(=O)(=O)C1(C)C (stereo not drawn) | -21.6% (inactive) |
| CCCCCCCCCCCCCCCC(=O)OC(C)C | -17.7% (inactive) |
| CCCCN(CCN(CCCC)C(=O)N1CCOCC1)C(=O)N1CCOCC1 | 17.8% (inactive) |

| Compound | tube area decrease |
| --- | --- |
| CCc1cccc2c(CCO)c[nH]c12 | -19.3% (inactive) |
| CCc1cc(S(=O)(=O)O)c2cc(C(C)C)cccc1-2 | -12.6% (inactive) |
| O=C(O)[C@@H]1CSCN1 | 16.2% (inactive) |
| CCN1CCN(C(=O)N[C@@H](C(=O)N[C@@H]2C(=O)N3[C@@H]2SC(C)(C)[C@H]3C(=O)O)c2ccccc2)C(=O)C1=O | -12.7% (inactive) |
| O=C(O)c1ccccc1-c1ccc(C(F)(F)F)cc1 | 21.5% (inactive) |
| CCCc1ncc(C(=O)O)s1 | 9.7% (inactive) |
| O=c1[nH]c2ccccc2c(=O)n1CCCl | -18.9% (inactive) |
| CCCCCCCCCCCCCCCCCC(=O)[O][Al] | -3.5% (inactive) |
| CCN[C@@H]1C[C@H](N)[C@@H](OC2OC(CN)=CCC2N)[C@H](O)[C@H]1O[C@H]1OC[C@](C)(O)[C@H](NC)[C@H]1O (stereo partly drawn) | 0.9% (inactive) |
| CCCCCCCC/C=C/C(=O)O | -10.1% (inactive) |
| CC[C@@]1(c2ccccc2)NC(=O)N(C)C1=O | 0.1% (inactive) |
| Nc1ncnc2c1ncn2Cc1c(F)cccc1Cl | -5% (inactive) |
| CC(C)(C)NCC(O)COc1ccc(NC(=O)NC2CCCCC2)cc1 (stereo not drawn) | 9.5% (inactive) |
| OC[C@H]1O[C@@H](n2cnc3c(=S)nc[nH]c32)[C@H](O)[C@@H]1O | 95.4% (active) |
| OCCCc1ccccc1 | -11.1% (inactive) |
| O=C(O)c1c(O)c(-c2ccccc2)nc2ccccc12 | 2.6% (inactive) |
| Cc1onc(-c2c(Cl)cccc2Cl)c1C(=O)Cl | 54.1% (active) |
| NC(=S)N=Nc1ccc(NN=C(N)N)cc1 | 15.7% (inactive) |
| CC(=O)O[C@@H]1CC2C3CCc4cc(OC(=O)c5ccccc5)ccc4C3CCC2(C)[C@H]1OC(C)=O (stereo partly drawn) | 27.8% (inactive) |
